Assay [1] addresses Thyrotropin receptor (Homo sapiens) (UniProt P16473). The assay can be described thus: qHTS assay to identify small molecule agonists of the thyroid stimulating hormone receptor (TSHR) signaling pathway (AID 1224843; calls by dose curve; further: nearly all actives have a fitted effect of over 45% in size). Put shortly:
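TSHR-expressing HEK293 cells (800 per well) were exposed to compounds for 30 min at room temperature. cAMP was then detected by HTRF competition with cAMP-d2 and anti-cAMP cryptate, read after 1 h at room temperature. Fifteen concentrations, triplicate.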

Assay [2] is described as follows: qHTS assay to identify small molecule agonists of the hypoxia (HIF-1) signaling pathway - cell viability counter screen (AID 1224844; calls by dose curve; further: nearly all actives have a fitted effect of over 50% in size; further: potency means the concentration at half of the fitted maximal effect). Put shortly: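 Cells (HRE-bla ME-180, 2,000 per well) sat 5 hrs at 37C, got compound for 17 hrs, were read for CCF4-AM FRET, and were finally lysed with CellTiter-Glo for a 30 min room-temperature luminescence read.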
(Quantitative high-throughput screening tests each substance at several concentrations.)

The nature of assay [3]: qHTS assay to identify small molecule agonists of H2AX (AID 1224845; active means well fitted activation curve with a large enough effect in the signal ratio in the repeat runs, not every such curve was filed as active; the % refers to the signal ratio). Put shortly:
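Wild-type CHO-K1 cells plated overnight, then exposed 3 hr at 37C to compounds at 15 concentrations (0.76% DMSO). Lysed, then HTRF anti-pH2AX(S139)-cryptate/anti-H2AX-d2 detection after 24 hr at room temperature; emissions 665 and 620 nm.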

A short description of assay [4]: qHTS assay to identify small molecule agonists of the hypoxia (HIF-1) signaling pathway (AID 1224846; active means well fitted activation curve with a large enough effect in the signal ratio in the repeat runs, not every such curve was filed as active; the % refers to the signal ratio). Put shortly:
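A low-serum medium (0.5% dialyzed FBS) holding 2,000 HRE-bla ME-180 cells per well is preincubated for 5 hrs, dosed with compounds by pintool, and kept a further 17 hrs at 37C, 5% CO2 before CCF4-AM FRET detection of beta-lactamase.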

Assay [5] is described as follows: qHTS RealTime-Glo MT Cell Viability Assay in HepG2 cells - 24 hour (AID 1224867). Further: nearly all actives have a fitted effect of over 50% in size. Put shortly: (§1)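 Luminescence read-out: viable HepG2 cells reduce a prosubstrate to a NanoLuc substrate, giving a signal proportional to live cell number. Reads taken at 0, 8, 16, 24, 32 and 40 h of compound exposure at 37 C.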
Assay [6] is described as follows: A CellTox Green Cytotoxicity Assay to monitor cytotoxicity in HEK293 cells - 0 hour (AID 1224869). Further: nearly all actives have a fitted effect of over 50% in size. Put shortly:
(§2)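 Fluorescence intensity, read at 0, 8, 16, 24, 32 and 40 h of compound treatment, reflected dye binding to DNA of dead HEK293 cells; compounds (23 nL, DMSO) were added 5 h after plating cells with reagent.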

A short description of assay [7]: qHTS RealTime-Glo MT Cell Viability Assay in HepG2 cells - 40 hour (AID 1224870). Further: nearly all actives have a fitted effect of over 50% in size. The gist of the method: (§3)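 HepG2 cells mixed with RealTime-Glo MT reagents (NanoLuc plus cell-permeant prosubstrate) were seeded at 600 cells/well, incubated 5 h at 37 C/5% CO2, then pinned with compounds in DMSO; nonlytic luminescence tracked viability during 40 h treatment.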
The nature of assay [8]: A CellTox Green Cytotoxicity Assay to monitor cytotoxicity in HEK293 cells - 40 hour (AID 1224871). Further: nearly all actives have a fitted effect of over 45% in size. Further: potency means the concentration at half of the fitted maximal effect. The gist of the method:
as §2

A short description of assay [9]: qHTS RealTime-Glo MT Cell Viability Assay in HEK293 cells - 16 hour (AID 1224872). The gist of the method: (§4)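 Nonlytic real-time viability readout: viable cells convert prosubstrate to NanoLuc substrate, giving luminescence proportional to live cell number. HEK293, 600 cells/well, compound added after 5 h, continuous culture at 37 C.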
The nature of assay [10]: qHTS RealTime-Glo MT Cell Viability Assay in HepG2 cells - 8 hour (AID 1224873). Further: nearly all actives have a fitted effect of over 55% in size. The gist of the method: as §3
Assay [11] can be described thus: A CellTox Green Cytotoxicity Assay to monitor cytotoxicity in HEK293 cells - 24 hour (AID 1224875). Further: nearly all actives have a fitted effect of over 45% in size. Put shortly:
as §2

Assay [12] can be described thus: qHTS RealTime-Glo MT Cell Viability Assay in HepG2 cells - 32 hour (AID 1224877). Further: nearly all actives have a fitted effect of over 55% in size. The gist of the method:
as §1

The nature of assay [13]: qHTS assay to identify small molecule agonists of H2AX - cell viability counter screen (AID 1224847; calls by dose curve; further: top concentration of the series differs between compounds; nearly all actives have a fitted effect of over 30% in size). The gist of the method: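 CHO-K1 cells plated overnight at 37C, then exposed 3 h at 37C to compounds at 15 concentrations (0.76% DMSO final). Viability by CellTiter-Glo luminescence after 30 min at room temperature.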
Assay [14] can be described thus: qHTS RealTime-Glo MT Cell Viability Assay in HEK293 cells - 40 hour (AID 1224874). Further: nearly all actives have a fitted effect of over 50% in size. Further: potency means the concentration at half of the fitted maximal effect. The following applies: RealTime-Glo luminescence; max response: stronger effect = lower value. The gist of the method: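 Viable HEK293 cells reduce a cell-permeant prosubstrate; the product diffuses out and is consumed by NanoLuc in the medium to give light. Compounds went in after a 5 h incubation and plates were read over the treatment course.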

Assay [15] in a line: A CellTox Green Cytotoxicity Assay to monitor cytotoxicity in HepG2 cells - 16 hour (AID 1224876). Further: nearly all actives have a fitted effect of over 45% in size. The gist of the method:
(§5)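 Using 1536-well format, dye-containing HepG2 suspension was seeded, allowed 5 h at 37 C/5% CO2, dosed by pintool with compounds, positive and negative controls, and imaged for fluorescence across 40 h.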

Assay [16] is described as follows: A CellTox Green Cytotoxicity Assay to monitor cytotoxicity in HepG2 cells - 24 hour (AID 1224878). Further: nearly all actives have a fitted effect of over 45% in size. Put shortly:
as §5

Assay [17] is described as follows: qHTS RealTime-Glo MT Cell Viability Assay in HEK293 cells - 32 hour (AID 1224868). Further: nearly all actives have a fitted effect of over 50% in size. Further: potency means the concentration at half of the fitted maximal effect. Put shortly: as §4
Assay [18] in a line: A CellTox Green Cytotoxicity Assay to monitor cytotoxicity in HepG2 cells - 40 hour (AID 1224879). Further: nearly all actives have a fitted effect of over 40% in size. Put shortly: as §5
Assay [19] can be described thus: qHTS assay to identify small molecule antagonists of the estrogen related receptor (ERR) signaling pathway from Tox21 library (AID 1224848). Further: nearly all actives have a fitted effect of over 50% in size. The gist of the method:
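Cells: ERR line, 2,000/well; 6 h preincubation 37 C/5% CO2. Cpd in DMSO via pin tool; 18 h, 37 C. ONE-Glo, 30 min RT, luminescence.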

The nature of assay [20]: qHTS assay to identify small molecule agonists of the estrogen related receptor (ERR) signaling pathway from Tox21 library (AID 1224849; calls by dose curve; further: nearly all actives have a fitted effect of over 15% in size). The following applies: ERR reporter cell line, ONE-Glo luciferase, 18 h; at 92.4 µM (top of the series) unless noted. Put shortly:
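Screening used an NTP-provided ERR luciferase cell line. Compounds in DMSO were added 6 h after seeding and left 18 h at 37 C before a 30 min ONE-Glo step and luminescence reading.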

A number with no mark means an inactive call. Results filed as inconclusive are left out. Active and inactive are the calls of the source. Unless noted, the call rests on the fitted dose curve; in most records, active means well fitted curve in the direction sought with a large enough effect in the repeat runs; inconclusive means weak or mixed curves; inactive means no such curve, though single readings can be large; an effect the other way counts as inactive or inconclusive.

This is an account of results in PubChem BioAssay (Tox21).
On the % scale 0 is the no-effect control and ±100 the full control effect.

Chain of Thyrotropin receptor (Homo sapiens) (P16473 whole entry, looked up): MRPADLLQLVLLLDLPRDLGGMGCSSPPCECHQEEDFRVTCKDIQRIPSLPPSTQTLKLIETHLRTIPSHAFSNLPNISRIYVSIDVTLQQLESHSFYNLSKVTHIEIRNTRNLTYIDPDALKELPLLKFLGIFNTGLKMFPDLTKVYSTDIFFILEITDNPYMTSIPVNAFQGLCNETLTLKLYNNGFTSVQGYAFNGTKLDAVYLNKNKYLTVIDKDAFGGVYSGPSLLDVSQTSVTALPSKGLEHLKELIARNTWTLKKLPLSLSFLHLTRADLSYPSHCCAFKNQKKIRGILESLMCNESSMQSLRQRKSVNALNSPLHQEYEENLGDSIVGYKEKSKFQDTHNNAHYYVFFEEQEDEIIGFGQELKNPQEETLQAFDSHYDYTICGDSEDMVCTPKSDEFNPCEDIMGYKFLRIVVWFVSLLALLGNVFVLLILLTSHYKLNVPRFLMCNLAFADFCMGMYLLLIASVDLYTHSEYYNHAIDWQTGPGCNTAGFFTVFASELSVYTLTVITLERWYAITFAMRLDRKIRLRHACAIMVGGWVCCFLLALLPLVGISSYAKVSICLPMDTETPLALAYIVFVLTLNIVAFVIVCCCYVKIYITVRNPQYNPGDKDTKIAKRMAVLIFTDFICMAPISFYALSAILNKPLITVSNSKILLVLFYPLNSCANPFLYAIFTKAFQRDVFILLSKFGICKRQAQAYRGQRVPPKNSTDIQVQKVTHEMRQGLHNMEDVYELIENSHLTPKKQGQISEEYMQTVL

Turning to `O=C(OCCOCCO)c1ccccc1Nc1cccc(C(F)(F)F)c1`, the Potency result in assay [1], in assay [2], in [3], in assay [5], in assay [6] and in assay [7] was “inactive” each time. Also, the Potency result in assay [9], in [10], in [11] and in assay [12] was “inactive” throughout. Moreover, in [4], the compound was called inactive. Further, in assay [8], the Potency was 2.39 µM (active).

On to `C/C=C/C=C/CCCCCCCO`, for which the Potency entry in assay [1], in assay [2], in assay [13], in assay [5], in assay [6] and in assay [7] was “inactive” in each case. Also, the Potency result in [9], in [11], in [15], in assay [12] and in assay [16] was “inactive” throughout. The outcome in assay [4] was inactive. Also, the max response in [14] was -18.5%.

Consider `C=CCNc1nc(NCC=C)nc(N2CCN(C(c3ccc(F)cc3)c3ccc(F)cc3)CC2)n1`, for which the Potency result in assay [1], in assay [2], in [5], in assay [17], in assay [6] and in assay [7] was “inactive” in each case. Besides, the Potency entry in assay [8], in assay [9], in assay [10], in [15], in [12] and in assay [16] was “inactive” in each case. Moreover, the Potency entry in assay [18] is “inactive”. In addition, the outcome in assay [4] was inactive. Also, in assay [14], the max response is -23.1%.

As for `CCOC(=O)OCC`, the Potency entry in [1], in [2], in [13], in assay [5], in [17] and in assay [6] was “inactive” each time. For the same compound, the Potency result in assay [7], in [8], in assay [9], in [10], in assay [11] and in [15] was “inactive” each time. For the same compound, the Potency entry in [12] and in assay [16] was “inactive” in each case. Moreover, the outcome in assay [4] was inactive. The max response in assay [14] was 7.38%.

On to `CC(=O)Oc1ccc2c(c1)CC[C@@H]1[C@@H]2CC[C@]2(C)[C@@H](O)CC[C@@H]12`, for which the Potency entry in assay [1], in assay [2], in assay [13], in assay [5], in [6] and in [7] was “inactive” in each case. Besides, the Potency result in [10], in assay [11], in assay [15] and in assay [12] was “inactive” in each case. Moreover, the outcome in assay [4] was inactive. For the same compound, the values for the Potency in [17] and in [14] were 9.52 µM (active) and 16.9 µM (active), respectively.

Turning to `c1ccc(COCc2ccccc2)cc1`, the Potency entry in [1], in assay [2], in assay [13], in assay [19], in [5] and in [17] was “inactive” in each case. Also, the Potency result in assay [6], in assay [7], in [8], in assay [9], in assay [11] and in [15] was “inactive” in each case. The Potency entry in [12], in [16] and in [18] was “inactive” in each case. In assay [4], the call was inactive. In addition, the max response in assay [14] was 16.4%.

As to `Cc1c(C(=O)NN2CCCCC2)nn(-c2ccc(Cl)cc2Cl)c1-c1ccc(Cl)cc1`, the Potency result in assay [1], in assay [13], in [5], in assay [7], in assay [8] and in assay [10] was “inactive” in each case. Also, the Potency result in [11], in [15], in assay [12], in assay [16] and in assay [18] was “inactive” throughout. Besides, the Potency in assay [2] was 21.3 µM (active).

Regarding `C(=C\c1ccccc1)/CN1CCN(C(c2ccccc2)c2ccccc2)CC1`, the Potency result in assay [1], in assay [2], in assay [5], in [7], in assay [8] and in [10] was “inactive” in each case. Further, the Potency entry in [15], in [12] and in assay [16] was “inactive” in each case.

In the case of `Cc1cc(O)c2c(O)c3c(O)cccc3cc2c1`, the Potency result in assay [1], in assay [2], in [13], in assay [5], in [17] and in assay [6] was “inactive” in each case. In addition, the Potency entry in assay [7], in assay [8], in [9], in assay [10], in assay [11] and in assay [15] was “inactive” throughout. Moreover, the Potency entry in assay [12], in [16] and in [18] was “inactive” throughout. The result in [4] was inactive. The activity change, positive = activation in assay [20] is -25.3% [at 42.5 µM]. For the same compound, the max response in assay [14] is -16.2%.
